In PubChem BioAssay AID1159580 (chemical genetic matrix, 2015):
The campaign covered roughly 5,500 compounds. About 2,000 (36%) were called active. About 18% were inconclusive and are not listed. No stated cut-off is given here; in the data, active means normalized growth mostly below about 0.91 (no sharp cut-off); inconclusive means no clear call, values can overlap the other calls; inactive means mostly above about 0.92. The list shows a part of the results.

Experiment: chemical genetic growth profiling, strain panel (AID 1159580);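 further: tested at 20 µM; growth read once vehicle control cultures reached saturation at 30 °C; 1 = growth at the plate median or of vehicle wells; lower values mean less growth of the strain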
Conditions: growth OD

Measured: normalized growth

COC(=O)c1ccccc1-n1cccc1C(=O)OC
inactive: S. cerevisiae deletion strains, locus YAL013W, strain DEP1, hits give low values 0.981 | S. cerevisiae deletion strains, locus YBR229C, strain ROT2, hits give low values 0.975 | S. cerevisiae deletion strains, locus YDL101C, strain DUN1, hits give low values 0.971 | S. cerevisiae deletion strains, locus YDL134C, strain PPH21, hits give low values 0.997 | S. cerevisiae deletion strains, locus YDR150W, strain NUM1, hits give low values 1.01 | S. cerevisiae deletion strains, locus YEL061C, strain CIN8, hits give low values 0.994 | S. cerevisiae deletion strains, locus YGR078C, strain PAC10, hits give low values 0.982 | S. cerevisiae deletion strains, locus YGR229C, strain SMI1, hits give low values 1.02 | S. cerevisiae deletion strains, locus YHR030C, strain SLT2, hits give low values 1.04 | S. cerevisiae deletion strains, locus YHR087W, strain rtc3, hits give low values 0.96 | S. cerevisiae deletion strains, locus YJL187C, strain SWE1, hits give low values 0.996 | S. cerevisiae deletion strains, locus YJR043C, strain POL32, hits give low values 0.993 | S. cerevisiae deletion strains, locus YJR075W, strain HOC1, hits give low values 1.05 | S. cerevisiae deletion strains, locus YLR039C, strain RIC1, hits give low values 0.97 | S. cerevisiae deletion strains, locus YLR058C, strain SHM2 (second series), hits give low values 0.989 | S. cerevisiae deletion strains, locus YLR085C, strain ARP6, hits give low values 1.03 | S. cerevisiae deletion strains, locus YLR262C, strain YPT6, hits give low values 0.973 | S. cerevisiae deletion strains, locus YML094W, strain GIM5, hits give low values 0.957 | S. cerevisiae deletion strains, locus YMR219W, strain ESC1, hits give low values 0.99 | S. cerevisiae deletion strains, locus YMR263W, strain SAP30, hits give low values 1.02 | S. cerevisiae deletion strains, locus YNL153C, strain GIM3, hits give low values 1 | S. cerevisiae deletion strains, locus YNL298W, strain CLA4 (second series), hits give low values 0.988 | S. cerevisiae deletion strains, locus YNL322C, strain KRE1, hits give low values 0.992 | S. cerevisiae deletion strains, locus YNR030W, strain Alg12, hits give low values 0.973 | S. cerevisiae deletion strains, locus YOL006C, strain TOP1, hits give low values 0.969 | S. cerevisiae deletion strains, locus YPL055C, strain LGE1, hits give low values 0.972 | S. cerevisiae deletion strains, locus YPL241C, strain CIN2, hits give low values 0.969 | S. cerevisiae deletion strains, locus YPR135W, strain CTF4, hits give low values 0.943 | S. cerevisiae strains, strain wild type, hits give low values 0.993
